For one sequence, binding signal results are on record in PMC7862700, “An all-to-all approach to the identification of sequence-specific readers for epigenetic DNA modifications on cytosine”.

Experiment in all cases: DAPPL (digital affinity profiling via proximity ligation, sequencing); 10 mM Tris-HCl pH 7.5, 50 mM NaCl, 1 mM DTT, 4% glycerol, room temperature, 30 min; GST-TFs on glutathione beads, 16-mer random dsDNA library, 0.1% formaldehyde crosslink after washing; high values mean tight binding
The target in one experiment is T1, FLI1 (Homo sapiens, UniProt Q01543 1-452).
T1 sequence: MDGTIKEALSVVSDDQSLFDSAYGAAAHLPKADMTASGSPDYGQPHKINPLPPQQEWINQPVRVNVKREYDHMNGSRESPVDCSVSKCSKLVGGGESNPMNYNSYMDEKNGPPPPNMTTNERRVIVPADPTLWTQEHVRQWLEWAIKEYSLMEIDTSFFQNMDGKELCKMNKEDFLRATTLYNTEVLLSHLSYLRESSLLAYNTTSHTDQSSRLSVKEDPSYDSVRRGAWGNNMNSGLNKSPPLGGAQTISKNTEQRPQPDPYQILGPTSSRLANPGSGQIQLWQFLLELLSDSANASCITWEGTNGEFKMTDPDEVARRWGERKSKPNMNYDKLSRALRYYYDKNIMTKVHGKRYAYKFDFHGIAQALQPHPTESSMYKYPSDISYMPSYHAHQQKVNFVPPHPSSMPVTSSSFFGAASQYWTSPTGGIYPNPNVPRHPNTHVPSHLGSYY
As to conditions: protein: recombinant; tags: N-terminal GST; dsDNA, one strand shown. Put shortly: (§1)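 In yeast, human transcription factors were expressed with a GST fusion, then pulled down on glutathione beads and given DNA barcodes. Pooled with a tag-only sample, they were exposed to 200 nmole of a 16-mer random double-stranded DNA library (Tris/NaCl/DTT/glycerol buffer, room temperature, 30 min), washed, crosslinked with 0.1% formaldehyde, proximity-ligated using BsaI/T4 ligase for 1 h at 37 °C, PCR-amplified and read on an Illumina NextSeq500. Each hexamer's frequency of reads for a factor, divided by the matching frequency for the tag-only sample, gives the binding signal.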

A further experiment concerns the target T2, ELK1 (Homo sapiens, UniProt P19419 1-428).
T2 sequence: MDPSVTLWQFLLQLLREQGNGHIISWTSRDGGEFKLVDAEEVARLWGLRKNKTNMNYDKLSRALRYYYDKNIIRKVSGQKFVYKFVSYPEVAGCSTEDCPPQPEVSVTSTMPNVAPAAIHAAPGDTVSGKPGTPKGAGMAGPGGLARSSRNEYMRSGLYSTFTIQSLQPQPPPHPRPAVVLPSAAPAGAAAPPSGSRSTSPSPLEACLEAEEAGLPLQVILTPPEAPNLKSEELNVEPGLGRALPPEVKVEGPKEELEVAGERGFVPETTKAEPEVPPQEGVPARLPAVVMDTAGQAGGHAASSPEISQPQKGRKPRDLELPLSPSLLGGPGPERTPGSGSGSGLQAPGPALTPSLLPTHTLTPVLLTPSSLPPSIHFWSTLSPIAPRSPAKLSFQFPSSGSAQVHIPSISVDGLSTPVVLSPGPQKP
As to conditions: protein: recombinant; tags: N-terminal GST; dsDNA, one strand shown. Summed up: as §1

The target in another experiment is T3, GABPA (Homo sapiens, UniProt Q06546 1-454).
T3 sequence: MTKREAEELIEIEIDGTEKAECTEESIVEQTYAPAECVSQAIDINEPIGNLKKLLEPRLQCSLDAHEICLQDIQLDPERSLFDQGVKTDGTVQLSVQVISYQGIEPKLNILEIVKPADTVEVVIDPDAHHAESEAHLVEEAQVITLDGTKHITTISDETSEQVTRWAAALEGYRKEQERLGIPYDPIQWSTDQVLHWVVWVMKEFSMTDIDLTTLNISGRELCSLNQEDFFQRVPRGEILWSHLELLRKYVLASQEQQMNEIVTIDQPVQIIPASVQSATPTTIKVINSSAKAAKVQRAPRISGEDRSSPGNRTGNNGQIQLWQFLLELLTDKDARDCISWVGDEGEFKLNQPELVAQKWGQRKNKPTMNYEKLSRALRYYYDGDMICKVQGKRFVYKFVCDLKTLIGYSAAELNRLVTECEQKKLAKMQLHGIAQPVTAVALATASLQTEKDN
As to conditions: protein: recombinant; tags: N-terminal GST; dsDNA, one strand shown. Put shortly: as §1

The target of the next experiment is T4, ERG (Homo sapiens, UniProt P11308 1-479).
T4 sequence: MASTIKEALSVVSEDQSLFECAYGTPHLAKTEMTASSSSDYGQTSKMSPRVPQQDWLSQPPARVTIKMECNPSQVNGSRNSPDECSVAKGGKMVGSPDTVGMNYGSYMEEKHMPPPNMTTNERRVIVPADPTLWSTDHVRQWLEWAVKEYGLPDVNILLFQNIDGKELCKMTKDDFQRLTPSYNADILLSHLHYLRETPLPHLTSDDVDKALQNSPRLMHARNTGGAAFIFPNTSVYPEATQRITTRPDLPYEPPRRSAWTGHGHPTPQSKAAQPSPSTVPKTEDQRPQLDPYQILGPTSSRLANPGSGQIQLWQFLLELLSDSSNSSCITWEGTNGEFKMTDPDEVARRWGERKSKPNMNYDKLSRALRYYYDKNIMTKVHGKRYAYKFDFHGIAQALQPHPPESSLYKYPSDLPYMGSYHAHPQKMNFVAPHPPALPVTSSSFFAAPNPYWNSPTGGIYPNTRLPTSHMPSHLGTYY
As to conditions: protein: recombinant; tags: N-terminal GST; dsDNA, one strand shown. Summed up:
as §1

Another experiment concerns the target ELF1 (Homo sapiens, UniProt P32519 1-619). As to conditions: protein: recombinant; tags: N-terminal GST; dsDNA, one strand shown. Put shortly: as §1
Another experiment addresses T5, EHF (Homo sapiens, UniProt Q9NZC4 1-300).
T5 sequence: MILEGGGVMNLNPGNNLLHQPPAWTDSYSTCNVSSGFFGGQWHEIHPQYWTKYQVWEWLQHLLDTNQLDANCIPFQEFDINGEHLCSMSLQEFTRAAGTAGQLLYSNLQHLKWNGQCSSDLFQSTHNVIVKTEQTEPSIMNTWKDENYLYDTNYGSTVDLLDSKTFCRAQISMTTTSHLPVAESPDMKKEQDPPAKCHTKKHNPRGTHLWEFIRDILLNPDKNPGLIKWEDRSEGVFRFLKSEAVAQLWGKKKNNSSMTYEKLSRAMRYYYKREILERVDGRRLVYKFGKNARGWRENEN
As to conditions: protein: recombinant; tags: N-terminal GST; dsDNA, one strand shown. Summed up:
as §1

For a further experiment, the target named is SPI1 (Homo sapiens, UniProt P17947 1-270). As to conditions: protein: recombinant; tags: N-terminal GST; dsDNA, one strand shown. Summed up: as §1
The next experiment addresses SPIB (Homo sapiens, UniProt Q01892 1-262). As to conditions: protein: recombinant; tags: N-terminal GST; dsDNA, one strand shown. Put shortly: as §1
Another experiment concerns the target T6, ELK3 (Homo sapiens, UniProt P41970 1-407).
T6 sequence: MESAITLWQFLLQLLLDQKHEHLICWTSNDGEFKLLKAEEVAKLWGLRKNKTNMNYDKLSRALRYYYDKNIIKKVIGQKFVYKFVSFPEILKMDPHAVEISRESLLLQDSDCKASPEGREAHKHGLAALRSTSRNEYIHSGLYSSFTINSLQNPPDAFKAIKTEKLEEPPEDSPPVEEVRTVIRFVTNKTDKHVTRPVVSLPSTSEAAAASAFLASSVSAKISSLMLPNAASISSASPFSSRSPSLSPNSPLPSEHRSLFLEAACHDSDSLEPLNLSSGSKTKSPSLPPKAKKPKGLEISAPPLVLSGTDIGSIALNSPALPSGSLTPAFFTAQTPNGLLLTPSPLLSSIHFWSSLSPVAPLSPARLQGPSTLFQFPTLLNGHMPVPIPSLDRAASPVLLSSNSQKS
As to conditions: protein: recombinant; tags: N-terminal GST; dsDNA, one strand shown. Put shortly: as §1

A further experiment has as its target T7, FEV (Homo sapiens, UniProt Q99581 1-238).
T7 sequence: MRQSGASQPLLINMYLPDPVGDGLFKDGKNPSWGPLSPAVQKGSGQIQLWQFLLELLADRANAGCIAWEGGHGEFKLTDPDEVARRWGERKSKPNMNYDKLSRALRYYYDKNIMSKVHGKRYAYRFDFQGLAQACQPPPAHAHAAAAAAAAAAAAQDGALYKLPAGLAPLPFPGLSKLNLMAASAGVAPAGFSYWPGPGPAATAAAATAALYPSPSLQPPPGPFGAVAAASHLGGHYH
As to conditions: protein: recombinant; tags: N-terminal GST; dsDNA, one strand shown. Summed up:
as §1

A further experiment deals with ETV5 (Homo sapiens, UniProt P41161 1-510). As to conditions: protein: recombinant; tags: N-terminal GST; dsDNA, one strand shown. Summed up:
as §1

The next experiment has as its target HSF1 (Homo sapiens, UniProt Q00613 1-529). As to conditions: protein: recombinant; tags: N-terminal GST; chain copies: 3; dsDNA, one strand shown. Put shortly: as §1
A further experiment addresses T8, SPIC (Homo sapiens, UniProt Q8N5J4 1-248).
T8 sequence: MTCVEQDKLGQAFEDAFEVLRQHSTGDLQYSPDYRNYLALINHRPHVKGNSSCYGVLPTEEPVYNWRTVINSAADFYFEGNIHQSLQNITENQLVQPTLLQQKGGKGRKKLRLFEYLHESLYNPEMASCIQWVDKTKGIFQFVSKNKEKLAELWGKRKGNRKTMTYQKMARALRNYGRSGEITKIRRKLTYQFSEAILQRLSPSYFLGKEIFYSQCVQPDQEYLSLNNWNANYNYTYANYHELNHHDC
As to conditions: protein: recombinant; tags: N-terminal GST; dsDNA, one strand shown. Summed up:
as §1

Another experiment deals with ELF4 (Homo sapiens, UniProt Q99607 1-663). As to conditions: protein: recombinant; tags: N-terminal GST; dsDNA, one strand shown. Summed up: as §1
Another experiment has as its target T9, ELK4 (Homo sapiens, UniProt P28324-2 1-405).
T9 sequence: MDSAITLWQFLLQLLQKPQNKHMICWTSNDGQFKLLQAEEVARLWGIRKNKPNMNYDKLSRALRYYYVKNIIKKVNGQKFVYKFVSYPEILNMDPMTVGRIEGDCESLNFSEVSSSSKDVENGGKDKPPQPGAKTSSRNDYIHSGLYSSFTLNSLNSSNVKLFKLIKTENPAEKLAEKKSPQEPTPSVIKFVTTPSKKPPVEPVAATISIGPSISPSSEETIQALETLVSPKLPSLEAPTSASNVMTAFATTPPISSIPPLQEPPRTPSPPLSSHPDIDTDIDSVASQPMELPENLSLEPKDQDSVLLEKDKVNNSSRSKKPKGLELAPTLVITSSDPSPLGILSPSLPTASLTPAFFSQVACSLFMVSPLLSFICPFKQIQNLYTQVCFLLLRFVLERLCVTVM
As to conditions: protein: recombinant; tags: N-terminal GST; dsDNA, one strand shown. Summed up:
as §1

The target in the next experiment is T10, ETV2 (Homo sapiens, UniProt O00321 1-342).
T10 sequence: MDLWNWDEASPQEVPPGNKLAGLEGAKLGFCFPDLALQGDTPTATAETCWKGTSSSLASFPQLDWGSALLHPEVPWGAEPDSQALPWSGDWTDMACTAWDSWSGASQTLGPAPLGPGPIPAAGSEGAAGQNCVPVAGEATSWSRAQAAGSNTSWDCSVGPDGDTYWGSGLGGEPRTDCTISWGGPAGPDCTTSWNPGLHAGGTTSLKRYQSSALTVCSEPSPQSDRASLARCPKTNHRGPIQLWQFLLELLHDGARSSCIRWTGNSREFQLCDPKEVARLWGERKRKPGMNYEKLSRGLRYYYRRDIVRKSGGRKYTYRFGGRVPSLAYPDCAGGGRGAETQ
As to conditions: protein: recombinant; tags: N-terminal GST; dsDNA, one strand shown. Summed up: as §1

In a further experiment the target is T11, ELF3 (Homo sapiens, UniProt P78545 1-371).
T11 sequence: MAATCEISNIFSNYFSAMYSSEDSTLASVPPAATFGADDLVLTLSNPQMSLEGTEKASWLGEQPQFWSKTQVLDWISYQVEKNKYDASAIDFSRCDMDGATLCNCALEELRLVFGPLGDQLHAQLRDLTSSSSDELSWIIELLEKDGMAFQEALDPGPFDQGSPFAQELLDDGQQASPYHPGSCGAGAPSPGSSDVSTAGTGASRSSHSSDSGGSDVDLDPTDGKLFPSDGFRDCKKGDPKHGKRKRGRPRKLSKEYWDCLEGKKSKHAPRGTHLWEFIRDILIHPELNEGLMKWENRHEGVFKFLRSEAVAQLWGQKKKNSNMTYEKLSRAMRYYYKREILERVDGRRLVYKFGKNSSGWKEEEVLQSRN
As to conditions: protein: recombinant; tags: N-terminal GST; dsDNA, one strand shown. Summed up: as §1

The target of the next experiment is CRX (Homo sapiens, UniProt O43186 1-299). As to conditions: protein: recombinant; tags: N-terminal GST; dsDNA, one strand shown. Put shortly:
as §1

A further experiment addresses ETV1 (Homo sapiens, UniProt P50549 1-477). As to conditions: protein: recombinant; tags: N-terminal GST; dsDNA, one strand shown. Summed up: as §1

SPIB, sequence (Q01892 whole entry): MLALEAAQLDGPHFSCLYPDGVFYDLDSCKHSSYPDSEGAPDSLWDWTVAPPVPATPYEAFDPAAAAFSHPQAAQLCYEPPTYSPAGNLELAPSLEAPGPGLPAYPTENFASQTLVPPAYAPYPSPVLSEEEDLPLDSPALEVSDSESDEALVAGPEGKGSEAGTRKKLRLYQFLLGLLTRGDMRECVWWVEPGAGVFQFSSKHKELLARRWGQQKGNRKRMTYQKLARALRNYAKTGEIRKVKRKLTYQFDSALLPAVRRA
ETV1, sequence (P50549 whole entry): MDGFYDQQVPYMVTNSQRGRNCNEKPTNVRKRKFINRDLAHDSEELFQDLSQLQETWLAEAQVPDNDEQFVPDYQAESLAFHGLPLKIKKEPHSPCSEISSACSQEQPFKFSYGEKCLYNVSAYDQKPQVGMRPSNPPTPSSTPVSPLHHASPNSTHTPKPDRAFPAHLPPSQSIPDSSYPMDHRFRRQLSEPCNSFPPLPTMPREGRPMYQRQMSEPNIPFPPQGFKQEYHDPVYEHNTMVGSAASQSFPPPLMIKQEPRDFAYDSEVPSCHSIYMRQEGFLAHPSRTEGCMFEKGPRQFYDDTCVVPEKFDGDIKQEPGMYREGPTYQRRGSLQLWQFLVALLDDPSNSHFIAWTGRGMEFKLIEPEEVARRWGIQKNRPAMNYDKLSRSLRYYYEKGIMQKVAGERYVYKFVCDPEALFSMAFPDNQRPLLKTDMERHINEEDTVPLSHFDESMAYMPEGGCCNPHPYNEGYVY
ELF4, sequence (Q99607 whole entry): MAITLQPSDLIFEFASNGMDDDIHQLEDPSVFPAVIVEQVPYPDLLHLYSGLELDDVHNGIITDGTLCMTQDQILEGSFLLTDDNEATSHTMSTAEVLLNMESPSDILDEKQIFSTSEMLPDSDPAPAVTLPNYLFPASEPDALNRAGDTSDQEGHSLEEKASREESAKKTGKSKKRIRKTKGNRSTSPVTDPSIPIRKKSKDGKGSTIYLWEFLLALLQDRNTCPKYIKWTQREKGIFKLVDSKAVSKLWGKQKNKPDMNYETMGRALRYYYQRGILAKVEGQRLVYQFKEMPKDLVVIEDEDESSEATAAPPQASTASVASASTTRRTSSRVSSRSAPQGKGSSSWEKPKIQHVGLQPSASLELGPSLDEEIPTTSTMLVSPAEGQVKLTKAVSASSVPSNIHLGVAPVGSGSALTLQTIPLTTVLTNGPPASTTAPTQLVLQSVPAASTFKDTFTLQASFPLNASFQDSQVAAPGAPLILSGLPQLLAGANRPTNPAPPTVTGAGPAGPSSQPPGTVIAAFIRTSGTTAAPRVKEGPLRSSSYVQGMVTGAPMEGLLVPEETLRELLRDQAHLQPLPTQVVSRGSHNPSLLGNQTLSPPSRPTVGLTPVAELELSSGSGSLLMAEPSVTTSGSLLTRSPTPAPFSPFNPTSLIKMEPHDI
CRX, sequence (O43186 whole entry): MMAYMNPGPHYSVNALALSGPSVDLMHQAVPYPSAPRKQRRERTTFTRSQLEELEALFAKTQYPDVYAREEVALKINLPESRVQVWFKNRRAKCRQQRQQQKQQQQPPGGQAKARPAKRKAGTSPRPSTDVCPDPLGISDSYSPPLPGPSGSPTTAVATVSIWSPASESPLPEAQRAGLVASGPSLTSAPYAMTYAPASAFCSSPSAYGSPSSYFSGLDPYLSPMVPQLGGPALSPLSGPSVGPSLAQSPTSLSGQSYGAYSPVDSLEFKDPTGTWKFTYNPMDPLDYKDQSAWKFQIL
ETV5, sequence (P41161 whole entry): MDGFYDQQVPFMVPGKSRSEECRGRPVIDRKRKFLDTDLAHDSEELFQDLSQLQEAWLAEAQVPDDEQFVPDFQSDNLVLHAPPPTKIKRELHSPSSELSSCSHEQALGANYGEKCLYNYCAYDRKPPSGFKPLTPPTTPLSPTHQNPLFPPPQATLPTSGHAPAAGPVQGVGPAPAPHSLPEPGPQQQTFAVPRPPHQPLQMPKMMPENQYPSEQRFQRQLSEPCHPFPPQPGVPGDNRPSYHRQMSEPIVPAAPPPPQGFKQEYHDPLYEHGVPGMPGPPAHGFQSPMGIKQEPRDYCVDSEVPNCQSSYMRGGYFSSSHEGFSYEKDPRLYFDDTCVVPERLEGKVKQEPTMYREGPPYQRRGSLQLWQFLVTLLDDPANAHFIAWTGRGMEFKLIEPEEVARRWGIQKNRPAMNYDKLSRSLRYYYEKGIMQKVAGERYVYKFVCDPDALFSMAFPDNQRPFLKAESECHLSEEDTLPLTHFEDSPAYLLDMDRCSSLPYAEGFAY
HSF1, sequence (Q00613 whole entry): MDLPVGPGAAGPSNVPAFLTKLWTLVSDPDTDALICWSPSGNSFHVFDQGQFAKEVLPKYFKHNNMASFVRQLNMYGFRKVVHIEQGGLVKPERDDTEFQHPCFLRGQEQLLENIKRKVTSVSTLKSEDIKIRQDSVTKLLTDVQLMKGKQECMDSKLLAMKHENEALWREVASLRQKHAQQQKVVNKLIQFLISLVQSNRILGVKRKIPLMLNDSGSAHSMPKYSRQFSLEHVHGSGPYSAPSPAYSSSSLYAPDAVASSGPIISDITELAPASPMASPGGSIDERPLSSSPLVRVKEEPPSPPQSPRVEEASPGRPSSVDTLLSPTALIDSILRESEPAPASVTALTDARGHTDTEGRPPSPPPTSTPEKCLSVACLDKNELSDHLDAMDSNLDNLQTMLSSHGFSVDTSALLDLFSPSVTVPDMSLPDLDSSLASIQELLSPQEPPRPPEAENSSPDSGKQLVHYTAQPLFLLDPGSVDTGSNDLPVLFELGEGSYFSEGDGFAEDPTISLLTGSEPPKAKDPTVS
ELF1, sequence (P32519 whole entry): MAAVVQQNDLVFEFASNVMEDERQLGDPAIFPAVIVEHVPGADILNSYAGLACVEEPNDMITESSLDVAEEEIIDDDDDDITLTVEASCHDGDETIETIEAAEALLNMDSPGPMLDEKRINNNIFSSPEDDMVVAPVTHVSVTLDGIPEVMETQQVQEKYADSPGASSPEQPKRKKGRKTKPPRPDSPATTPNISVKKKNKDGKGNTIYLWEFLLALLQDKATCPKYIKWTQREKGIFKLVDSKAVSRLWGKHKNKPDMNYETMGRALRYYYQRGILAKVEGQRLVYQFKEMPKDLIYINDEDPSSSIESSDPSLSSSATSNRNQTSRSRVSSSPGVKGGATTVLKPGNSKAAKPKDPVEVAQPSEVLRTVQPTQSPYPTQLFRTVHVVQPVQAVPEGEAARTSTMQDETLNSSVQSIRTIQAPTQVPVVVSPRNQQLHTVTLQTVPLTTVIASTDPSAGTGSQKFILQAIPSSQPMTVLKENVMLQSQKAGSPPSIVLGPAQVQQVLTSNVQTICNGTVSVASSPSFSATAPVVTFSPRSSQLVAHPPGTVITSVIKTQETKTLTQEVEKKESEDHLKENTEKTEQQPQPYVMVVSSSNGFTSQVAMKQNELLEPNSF

For ATTCCA, the binding signal with FLI1 was 1.17 fold enrichment (6-mer frequency, TF over GST control); with ELK1, 1.1 fold enrichment (6-mer frequency, TF over GST control); in the experiment with GABPA, 1.16 fold enrichment (6-mer frequency, TF over GST control); with ERG, 1.14 fold enrichment (6-mer frequency, TF over GST control); in the experiment with ELF1, 1.22 fold enrichment (6-mer frequency, TF over GST control); with EHF, 1.13 fold enrichment (6-mer frequency, TF over GST control). Besides, the binding signal with SPI1 is 1.16 fold enrichment (6-mer frequency, TF over GST control); with SPIB, 1.1 fold enrichment (6-mer frequency, TF over GST control); with ELK3 it was 1.25 fold enrichment (6-mer frequency, TF over GST control); with FEV, 1.07 fold enrichment (6-mer frequency, TF over GST control); in the experiment with ETV5, 1.18 fold enrichment (6-mer frequency, TF over GST control); in the experiment with HSF1, 2.28 fold enrichment (6-mer frequency, TF over GST control). The binding signal in the experiment with SPIC is 1.14 fold enrichment (6-mer frequency, TF over GST control); with ELF4 it was 1.25 fold enrichment (6-mer frequency, TF over GST control); in the experiment with ELK4, 1.19 fold enrichment (6-mer frequency, TF over GST control); with ETV2 it was 1.25 fold enrichment (6-mer frequency, TF over GST control); with ELF3, 1.04 fold enrichment (6-mer frequency, TF over GST control); with CRX it was 1.58 fold enrichment (6-mer frequency, TF over GST control). Besides, the binding signal with ETV1 is 1.11 fold enrichment (6-mer frequency, TF over GST control).
